According to PubChem BioAssay AID1851 (National Center for Advancing Translational Sciences (NCATS), 2009):
Where “and” joins values, the source holds several entries; their conditions need not be identical. Identical values can stand only once. Hit rate of the full screen: of about 16,000 compounds, about 5,100 (32%) were called active. Inconclusive results (about 25%) are left out. The list shows a part of the results. A number with no mark means an inactive call. Calls come from the whole dose curve; as a rule, active = well fitted curve in the direction sought with a large enough effect; inconclusive = small, poorly fitted or top-dose-only effect, or effect the other way; inactive = no such curve, though single readings can be large or run the other way.
% is set by controls: 0 for no effect and ±100 for the full control effect.

These compounds were tested against Cytochrome P450 3A4 (Homo sapiens) (UniProt P08684) (assay: Cytochrome panel assay with activity outcomes). Conditions: recombinant CYP, pro-luciferin dealkylation, luminescence, p450-cyp3a4; series mostly up to 57.1 µM.
Cytochrome P450 3A4 (Homo sapiens), sequence (P08684 whole entry, looked up): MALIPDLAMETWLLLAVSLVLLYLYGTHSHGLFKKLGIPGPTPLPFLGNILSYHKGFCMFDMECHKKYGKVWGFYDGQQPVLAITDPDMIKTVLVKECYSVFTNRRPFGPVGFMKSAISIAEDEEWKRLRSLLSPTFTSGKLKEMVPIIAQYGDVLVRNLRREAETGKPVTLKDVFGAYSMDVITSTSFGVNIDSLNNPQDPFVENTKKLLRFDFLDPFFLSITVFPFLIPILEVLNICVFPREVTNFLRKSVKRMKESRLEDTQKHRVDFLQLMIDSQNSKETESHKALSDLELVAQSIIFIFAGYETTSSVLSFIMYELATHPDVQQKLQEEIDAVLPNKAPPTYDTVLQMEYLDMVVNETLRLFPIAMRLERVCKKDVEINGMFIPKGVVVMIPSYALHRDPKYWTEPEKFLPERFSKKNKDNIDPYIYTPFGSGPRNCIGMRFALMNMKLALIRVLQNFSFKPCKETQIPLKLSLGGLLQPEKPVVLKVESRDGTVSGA
For NC(=NCc1ccc(Cl)cc1)SCCCc1cnc[nH]1, the AC50 was 1.58 µM (active).
CNC[C@H](O)c1ccc(O)c(OC)c1 was tested, and the activity, negative = inhibition was -5% [at 25.6 µM].
For CC(C)C[C@H](NP(=O)(O)O[C@@H]1O[C@@H](C)[C@@H](O)[C@@H](O)[C@H]1O)C(=O)N[C@@H](Cc1c[nH]c2ccccc12)C(=O)O, the activity, negative = inhibition was “inactive”.
With CC(=O)OCC(=O)[C@@H]1CC[C@H]2[C@H]3CC[C@H]4C[C@@H](O)CC[C@]4(C)[C@@H]3C(=O)C[C@@]12C the activity, negative = inhibition was “inactive”.
For N[C@@H](CP(=O)(O)O)C(=O)O, the activity, negative = inhibition was -3.52% [at 11.4 µM].
In the case of COc1cccc(-n2c(O)c(C=NCCN3CCOCC3)c(=O)[nH]c2=O)c1, the activity, negative = inhibition is reported as “inactive”.
NC(N)=NC(=O)c1nc(Cl)c(N)nc1N was tested, and the activity, negative = inhibition was “inactive”.
CC[C@]1(C2=NCCN2)Cc2ccccc2O1 was tested, and the activity, negative = inhibition was “inactive”.
CC[N+](CC)(CC)CCOc1cccc(OCC[N+](CC)(CC)CC)c1OCC[N+](CC)(CC)CC was tested, and the activity, negative = inhibition was “inactive”.
CNC(C)Cc1ccccc1Sc1ccc(O)cc1 (stereo not drawn) showed an activity, negative = inhibition of -6.72% [at 2.29 µM].
CC1(C)CCC2=C(O1)c1ccccc1C(=O)C2=O was tested, and the AC50 was 15.8 µM (active).
With O=P(O)(O)CCP(=O)(O)O the activity, negative = inhibition was 6.5% [at 11.4 µM].
For COc1ccc(C[C@@H]2NC[C@H](O)[C@@H]2OC(C)=O)cc1, the activity, negative = inhibition was “inactive”.
With CCOC(=O)C1=C(C)OC(N)=C(C#N)C12C(=O)N(C)c1ccccc12 (stereo not drawn) the AC50 was 6.31 µM (active).
In the case of NC[C@@H](CC(=O)O)c1ccc(Cl)cc1, the activity, negative = inhibition is reported as “inactive”.
Oc1ccc(-c2nc(-c3ccc(F)cc3)c(-c3ccncc3)[nH]2)cc1 was tested, and the AC50 was 0.501 µM (active).
NCCCN1CCN(c2ccccc2)CC1 showed an activity, negative = inhibition of -17.3% [at 11.4 µM].
In the case of N=C1c2ccccc2CN1NC(=O)c1ccc(F)cc1, the activity, negative = inhibition is reported as “inactive”.
In the case of CNC(=S)NC1CC2CCCC(C1)N2CC(C)C (stereo not drawn), the activity, negative = inhibition is reported as “inactive”.
With c1ccc(N2CCC3(CCNCC3)CC2)cc1 the activity, negative = inhibition was “inactive”.
With O=C1CC[C@@]2(O)[C@H]3Cc4ccc(O)c5c4[C@@]2(CCN3CC2CC2)[C@@H]1O5 the activity, negative = inhibition was “inactive”.
For COC(=O)C1=CCCN(C)C1, the activity, negative = inhibition was “inactive”.
For NCc1cc(=O)[nH]o1, the activity, negative = inhibition was “inactive”.
C=C[C@H]1CN2CC[C@@H]1C[C@H]2[C@@H](O)c1ccnc2ccccc12 was tested, and the activity, negative = inhibition was “inactive”.
In the case of CC[C@@H](CO)Nc1nc(NCc2ccccc2)c2ncn(C(C)C)c2n1, the AC50 is reported as 12.6 µM (active).
In the case of C[C@@H]1O[C@H]1P(=O)(O)O, the activity, negative = inhibition is reported as “inactive”.
In the case of c1ccc2c(c1)OC[C@@H](C1=NCCN1)O2, the activity, negative = inhibition is reported as “inactive”.
With N=C(N)SCc1ccc(Cl)c2ccccc12 (tested in a mixture with another compound) the activity, negative = inhibition was -2.18% [at 11.4 µM] and 15.2% [at 11.4 µM].
CN1C2C=C3C(C#N)=C(N)C(C#N)(C#N)[C@H](c4c(F)cccc4F)[C@H]3C1CC2 (stereo partly drawn) was tested, and the AC50 was 4.47 µM (active).
Work on CCCCn1c(N)c(C(=O)NCc2cccs2)c2nc3ccccc3nc21 yielded an activity, negative = inhibition of -29.4% [at 2.29 µM].
In the case of CC(C)[C@@H](C)/C=C\[C@@H](C)[C@@H]1CC[C@H]2C3=CC=C4C[C@@H](O)CC[C@]4(C)[C@H]3CC[C@]21C, the activity, negative = inhibition is reported as 10.4% [at 11.4 µM].
O=S(=O)(c1ccccc1)N1CCCCC1c1cccnc1 (stereo not drawn) was tested, and the AC50 was 2.24 µM (active).
In the case of CN1CCc2cc3c(cc2[C@@H]1[C@@H]1OC(=O)c2c1ccc1c2OCO1)OCO3, the AC50 is reported as 0.794 µM (active).
For COc1cc(/C=N/NC(=O)CN2CC(c3ccccc3)CC2=O)ccc1OC(=O)N(C)C (stereo not drawn), the activity, negative = inhibition was “inactive”.
O=C(Oc1ccccc1)N1CCC2(CCN(Cc3ccncc3)CC2)CC1 was tested, and the AC50 was 12.6 µM (active).
With C[N+](C)(C)CC(=O)O the activity, negative = inhibition was “inactive”.
In the case of CCOC(=O)N(c1ccccc1)P1(=S)OCCO1, the activity, negative = inhibition is reported as -25.1% [at 11.4 µM].
For C[C@]12N[C@@H](Cc3ccccc31)c1ccccc12, the activity, negative = inhibition was “inactive”.
For C[C@@]12C=CC(=O)C=C1CC[C@@H]1C2=CC[C@]2(C)[C@@H]1CC[C@H]2C(=O)CN1CCN(c2cc(N3CCCC3)nc(N3CCCC3)n2)CC1, the AC50 was 3.16 µM (active).
For CC[C@H](C)C(=O)O[C@@H]1[C@H](O)[C@@H]2[C@H](CN3C[C@@H](C)CC[C@@H]3[C@@]2(C)O)[C@@H]2C[C@@]34O[C@@]5(O)[C@@H](OC(=O)[C@](C)(O)CC)CC[C@@]3(C)[C@H]5[C@H](OC(C)=O)[C@@H](OC(C)=O)[C@H]4[C@]12O, the activity, negative = inhibition was “inactive”.
With CC(=O)OCC1=C(C(=O)[O-])N2C(=O)[C@@H](NC(=O)CCC[C@@H](N)C(=O)[O-])[C@@H]2SC1.[Zn+2] the activity, negative = inhibition was “inactive”.
In the case of O=C(O)C[C@H]1NCc2cc3ccccc3nc21, the activity, negative = inhibition is reported as -6.42% [at 11.4 µM].
O=C1C=CC(=O)c2c1ccc1c2ccc2ccccc21 was tested, and the activity, negative = inhibition was “inactive”.
With C[C@@H](Cc1ccccc1)NCCC(c1ccccc1)c1ccccc1 the activity, negative = inhibition was -15.2% [at 25.6 µM].
C[C@H]1CC[C@@]2(NC1)O[C@@H]1C[C@H]3[C@@H]4CC[C@@H]5C[C@@H](O)CC[C@@]5(C)[C@@H]4CC[C@]3(C)[C@@H]1[C@@H]2C was tested, and the activity, negative = inhibition was “inactive”.
C[C@@H]1[C@@H]2Cc3ccc(O)cc3[C@@]1(C)CCN2CC1CC1 was tested, and the activity, negative = inhibition was “inactive”.
In the case of C=CCn1c(O)c(C(C)=NCCCN2CCOCC2)c(=O)[nH]c1=O, the activity, negative = inhibition is reported as “inactive”.
O=C(O)C[O][Sb][O]CC(=O)O showed an activity, negative = inhibition of -1.8% [at 11.4 µM].
With CSC([N-]/N=C/c1cccc(C)n1)=[S]=[Cu].CS[C@H]([S-])[N-]/N=C/c1cccc(C)n1 the AC50 was 3.98 µM (active).
For Cc1ccc2cc3cc(C(=O)N4CCC5(CC4)OCCO5)oc3nc2c1, the activity, negative = inhibition was “inactive”.
Cc1cccc(NC(=S)NC2CC3CCCC(C2)N3Cc2cccs2)c1 (stereo not drawn) gave an activity, negative = inhibition of -1.32% [at 2.29 µM].
In the case of CN1CCC2(CC1)CCN(C(=O)Oc1ccccc1)CC2, the activity, negative = inhibition is reported as “inactive”.
With CCCN(CCC)C1Cc2cc(OC)c(OC)cc2C1 the activity, negative = inhibition was “inactive”.
C[C@]12CC[C@H]3c4ccc(O)cc4CC[C@@H]3[C@H]1CC[C@@H]2OP(=O)(O)O gave an activity, negative = inhibition of 0.528% [at 11.4 µM].
With COc1cc(CNC(=O)CCCC/C=C\C(C)C)ccc1O the AC50 was 3.98 µM (active).
For C[N+]1(C)CCO[C@](O)(c2ccc(-c3ccc([C@]4(O)C[N+](C)(C)CCO4)cc3)cc2)C1, the activity, negative = inhibition was “inactive”.
For CCN1C[C@@]2(COC)CC[C@H](OC)[C@]34[C@@H]1[C@]1(OCO[C@@]15C[C@@H](OC)C1C[C@H]3[C@H]5[C@@H]1OC)[C@H](O)[C@@H]24, the activity, negative = inhibition was “inactive”.
In the case of N[C@H](Cn1ccc(=O)[nH]c1=O)C(=O)O, the activity, negative = inhibition is reported as “inactive”.
O=C(Nc1cccc2ccccc12)c1nn(C23CC4CC(CC(C4)C2)C3)cc1Br was tested, and the activity, negative = inhibition was “inactive”.
With Cc1ccc(C2CC(=O)C(C=NCCN3CCN(C(=O)Cc4ccccc4)CC3)=C(O)C2)cc1 (stereo not drawn) the AC50 was 3.16 µM (active).
For CC(C)c1ccc2c(c1)c(SC(C)(C)C)c(CC(C)(C)C(=O)O)n2Cc1ccc(Cl)cc1, the AC50 was 20 µM (active).
In the case of Cc1sc2c(c1C)C(c1ccc(C(C)(C)C)cc1)=NCC(=O)N2CC(=O)Nc1nccs1, the AC50 is reported as 7.94 µM (active).
Work on O[C@@H](c1cc(-c2ccccc2)nc2c1ccc1ccccc12)[C@@H]1CCCCN1 yielded an activity, negative = inhibition of -0.102% [at 11.4 µM].
With CCNC(=O)[C@@H]1O[C@@H](n2cnc3c(N)ncnc32)[C@@H](O)[C@H]1O the activity, negative = inhibition was “inactive”.
O=C(Nc1ccc(Cl)cc1C(=O)c1ccccc1Cl)c1ccco1 was tested, and the activity, negative = inhibition was “inactive”.
In the case of CCCc1nc2ccccc2c(=O)n1-c1ccc(OC)cc1, the AC50 is reported as 15.8 µM (active).
Work on COc1ccc2cc1Oc1ccc(cc1)C[C@H]1c3cc(c(OC)cc3CCN1C)Oc1c(OC)c(OC)cc3c1[C@@H](C2)N(C)CC3 yielded an activity, negative = inhibition of -2.4% [at 11.4 µM].
With COc1cc2c3cc1Oc1cc(ccc1O)C[C@@H]1c4c(cc(OC)c(O)c4Oc4cccc(c4)C[C@H]3N(C)CC2)CC[N+]1(C)C the activity, negative = inhibition was “inactive”.
For COC(=O)CN1CN(c2ccccc2)C2(CCN(Cc3ccc4ccccc4c3)CC2)C1=O, the AC50 was 15.8 µM (active).
For Cn1c(O)c(C(=N)COc2ccccc2)c(=O)n(C)c1=O, the activity, negative = inhibition was “inactive”.
Work on CC(C)[N+](C)(CCC(C(N)=O)(c1ccccc1)c1ccccc1)C(C)C yielded an activity, negative = inhibition of -24.2% [at 25.6 µM].
CCN1CCN(c2ccc(NC(=O)C(C)C)cc2Cl)CC1 was tested, and the activity, negative = inhibition was “inactive”.
In the case of COc1cc(C(=O)OC2C[C@H]3CC[C@@H](C2)N3C)ccc1O (stereo partly drawn), the activity, negative = inhibition is reported as “inactive”.
For NCCc1ccc(S(=O)(=O)O)cc1[N+](=O)[O-], the activity, negative = inhibition was -7.4% [at 11.4 µM].
CCCc1cc2c(n1Cc1cccc(Cl)c1)C(C)C1CN(C(=O)c3ccccc3)C(C)(C(=O)OC)C21 (stereo not drawn) was tested, and the AC50 was 5.01 µM (active).
For O=C1CC[C@]2(O)[C@H]3Cc4ccc(O)c5c4[C@@]2(CCN3CC2CC2)[C@@H]1O5, the activity, negative = inhibition was -5.91% [at 25.6 µM].
COc1ccc(C[C@H]2c3cc(OC)c(OC)cc3CCN2C)cc1OC was tested, and the activity, negative = inhibition was -26.2% [at 25.6 µM].
For O=C(Oc1ccc(S(=O)(=O)F)cc1F)c1ccccc1Cl, the activity, negative = inhibition was -5.64% [at 11.4 µM].
CS(=N)(=O)CC[C@@H](N)C(=O)O (stereo partly drawn) was tested, and the activity, negative = inhibition was “inactive”.
In the case of C[N+](C)(C)CCCCCCCCCC[N+](C)(C)C, the activity, negative = inhibition is reported as “inactive”.
With CN1[C@H]2CC(=O)C[C@@H]1[C@@H](O)C2 the activity, negative = inhibition was “inactive”.
CS(=O)(=O)N1CCCC(C(=O)N2CCC3(CC2)OCCO3)C1 (stereo not drawn) showed an activity, negative = inhibition of 1.72% [at 2.29 µM].
CCC1(C)CC(=O)NC(=O)C1 was tested, and the activity, negative = inhibition was “inactive”.
O=C(C[n+]1ccc2ccccc2c1)c1ccc2ccc3ccccc3c2c1 showed an activity, negative = inhibition of -29.1% [at 11.4 µM].
C[C@@]12CC[C@@H]3c4ccc(O)cc4CC[C@H]3[C@H]1CC[C@H]2O showed an activity, negative = inhibition of 2.5% [at 25.6 µM].
For COc1ccc(C[C@@H](N)c2ccc(OC)cc2)cc1, the activity, negative = inhibition was -30.1% [at 11.4 µM].
For CCCN1CCO[C@@H]2c3cc(O)ccc3OC[C@H]21, the activity, negative = inhibition was “inactive”.
NCC1(CC(=O)O)CCCCC1 was tested, and the activity, negative = inhibition was “inactive”.
In the case of O=[N+]([O-])c1ccc(S(=O)(=O)Cc2ccccc2)c([N+](=O)[O-])c1, the AC50 is reported as 0.316 µM (active).
For CC[C@@]1(O)C(=O)OCc2c1cc1n(c2=O)Cc2cc3c(NC(=O)CN)cccc3nc2-1, the activity, negative = inhibition was 0.232% [at 11.4 µM].
For Oc1ccc2c3c1O[C@H]1c4c(c5ccccc5n4Cc4ccccc4)C[C@]4(O)[C@H](C2)N(CC2CC2)CC[C@@]314, the AC50 was 10 µM (active).
In the case of CCCC[N+]12CCC(CC1)C(C(=O)c1cccs1)C2 (stereo not drawn), the activity, negative = inhibition is reported as “inactive”.
C=CCN1CCC2(C)c3cc(O)ccc3C[C@H]1[C@H]2C was tested, and the activity, negative = inhibition was “inactive”.
